Measured values from publication PMC5540273 (PLoS ONE, 2017).

Tests used:
Conditions in all cases: concentration: 1 μM,replicates: in singlicate; n = 1
TNNI3K = tested on: TNNI3K
TRKA = tested on: T1, TRKA
T1 construct: gene NTRK1

TRKB = tested on: TRKB
TRKC = tested on: T2, TRKC
T2 construct: gene NTRK3

TRPM6 = tested on: TRPM6
TSSK1B = tested on: TSSK1B
TSSK3 = tested on: TSSK3
TTK = tested on: TTK
TXK = tested on: TXK
[1] = tested on: TYK2(JH1domain-catalytic)
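Also: KINOMEscan kinase panel screen.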

| SMILES | %Inh (TNNI3K) | %Inh (TRKA) | %Inh (TRKB) | %Inh (TRKC) | %Inh (TRPM6) | %Inh (TSSK1B) | %Inh (TSSK3) | %Inh (TTK) | %Inh (TXK) | %Inh [1] |
| --- | --- | --- | --- | --- | --- | --- | --- | --- | --- | --- |
| COc1cc2c(Nc3ccc(NC(=O)c4ccccc4)cc3)ncnc2cc1OCCCN1CCOCC1 [GSK301329] | 9% | 84% | 0% | 0% | 23% | 0% | 16% | 50% | 4% | 2% |
| O=c1[nH]cc(-c2ccc(O)cc2)c2sc(-c3ccncc3)cc12 [GSK1033723] | 18% | 46% | 0% | 14% | 2% | 0% | 9% | 11% | 5% | 0% |
| CS(=O)c1ccc(-c2coc3ccc(-c4n[nH]c(=O)o4)cc23)cc1 (stereo not drawn) | 0% | 26% | 0% | 39% | 0% | 0% | 0% | 0% | 4% | 9% |
| NC(=O)c1ccc(-c2cc3ncnc(SCC(=O)O)c3s2)cc1 | 0% | 54% | 35% | 0% | 0% | 0% | 0% | 13% | 0% | 2% |
| COc1cccc(OC)c1C(=O)Nc1cccc(-c2nn3ccccc3c2-c2ccnc(Nc3cccc(F)c3)n2)c1 [GSK361065] | 8% | 0% | 0% | 0% | 4% | 20% | 0% | 5% | 6% | 0% |
| CCCC(=O)Nc1n[nH]c2ncccc12 [SB-601436] | 0% | 0% | 6% | 28% | 2% | 0% | 0% | 0% | 0% | 0% |
| Cn1ccc2ncnc(Oc3ccc(NC(=O)Nc4cccc(C(F)(F)F)c4)c(F)c3)c21 | 82% | 100% | 88% | 96.4% | 0% | 0% | 0% | 18% | 0% | 0% |
| Cn1ccc2ncnc(Oc3ccc(NC(=O)Nc4cccc(C(F)(F)F)c4)c(Cl)c3)c21 | 87% | 53% | 84% | 84% | 0% | 0% | 0% | 25% | 0% | 0% |
| COc1cccc(C2=C(Nc3cccc(Cl)c3)C(=O)NC2=O)c1 [SB-341556] | 14% | 0% | 36% | 19% | 0% | 16% | 6% | 13% | 1% | 14% |
| CC(=O)Nc1nc2cnc(Nc3cc(NC(=O)c4cccc(CC(C)(C)C#N)c4)ccc3C)nc2s1 | 57% | 0% | 0% | 7% | 2% | 19% | 1% | 12% | 1% | 0% |
| CC(=O)Nc1ccc(-c2cc3ncnc(SCC(=O)O)c3s2)cc1 | 0% | 31% | 0% | 0% | 23% | 21% | 0% | 0% | 17% | 37% |
| CC(=O)c1c(-c2ccncc2)[nH]c(-c2ccncc2)c1C [GW493036] | 0% | 0% | 0% | 0% | 33% | 34% | 13% | 3% | 35% | 42% |
| O=C(Nc1cccc(Oc2ccc3nccn3n2)c1)Nc1cccc(C(F)(F)F)c1 | 66% | 76% | 35% | 55% | 0% | 13% | 0% | 0% | 22% | 9% |
| CC(C(=O)NC1CCN(c2ccnc(Nc3ccc(F)cc3)n2)C1)c1ccc(Cl)cc1 (stereo not drawn) [GSK1379713] | 0% | 33% | 11% | 0% | 0% | 0% | 5% | 11% | 0% | 9% |
| C[C@@H]1CNc2c(sc3ccc4nc(-c5ccc(O)cc5)ccc4c23)C(=O)N1 | 1% | 7% | 0% | 0% | 0% | 0% | 4% | 9% | 7% | 74% |
